Article PMC4336329 (PLoS ONE, 2015)
In all, about 310,000 compounds went through this assay and about 14,000 (4.5%) showed an effect of 50% or more. The effect is printed as a negative number. The list comes from a sample in which strong results are over-represented; it also holds similar structures and randomly drawn compounds.

What follows are molecules tested against human ether-à-go-go-related gene (hERG) potassium channel (human, UniProt Q12809) (assay: primary screen, population patch clamp on CHO cells stably expressing hERG; higher = less effect of the substance).
human ether-à-go-go-related gene (hERG) potassium channel, sequence (Q12809 whole entry, looked up): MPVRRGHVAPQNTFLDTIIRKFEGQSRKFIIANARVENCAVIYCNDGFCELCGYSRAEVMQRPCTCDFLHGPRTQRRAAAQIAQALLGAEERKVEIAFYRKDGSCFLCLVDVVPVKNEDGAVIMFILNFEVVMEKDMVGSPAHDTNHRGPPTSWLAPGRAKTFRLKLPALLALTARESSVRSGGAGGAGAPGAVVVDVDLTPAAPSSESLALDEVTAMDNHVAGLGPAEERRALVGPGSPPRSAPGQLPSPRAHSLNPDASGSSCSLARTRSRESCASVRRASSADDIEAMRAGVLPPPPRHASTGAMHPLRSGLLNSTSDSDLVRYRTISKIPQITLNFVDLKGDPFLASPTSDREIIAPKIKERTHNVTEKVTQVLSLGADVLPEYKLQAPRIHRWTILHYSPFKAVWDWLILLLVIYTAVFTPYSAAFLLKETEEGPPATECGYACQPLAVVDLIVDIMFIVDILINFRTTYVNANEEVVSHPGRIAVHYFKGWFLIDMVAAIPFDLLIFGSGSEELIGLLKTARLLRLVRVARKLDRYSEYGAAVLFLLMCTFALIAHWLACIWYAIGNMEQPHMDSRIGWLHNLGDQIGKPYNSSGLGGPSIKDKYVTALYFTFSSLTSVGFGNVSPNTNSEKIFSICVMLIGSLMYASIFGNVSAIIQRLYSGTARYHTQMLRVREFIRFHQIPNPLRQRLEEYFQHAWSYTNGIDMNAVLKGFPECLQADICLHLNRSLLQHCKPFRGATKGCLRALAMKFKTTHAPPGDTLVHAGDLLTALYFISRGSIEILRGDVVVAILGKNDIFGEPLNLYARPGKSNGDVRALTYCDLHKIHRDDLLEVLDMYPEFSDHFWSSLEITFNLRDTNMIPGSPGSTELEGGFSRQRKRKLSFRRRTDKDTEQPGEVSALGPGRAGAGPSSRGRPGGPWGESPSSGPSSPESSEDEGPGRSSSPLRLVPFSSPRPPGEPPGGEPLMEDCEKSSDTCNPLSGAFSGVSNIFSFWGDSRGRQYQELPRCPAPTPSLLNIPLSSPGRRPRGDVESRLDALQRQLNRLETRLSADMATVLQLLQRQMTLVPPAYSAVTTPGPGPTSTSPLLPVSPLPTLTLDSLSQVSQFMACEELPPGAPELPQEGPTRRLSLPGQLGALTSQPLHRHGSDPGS
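Further: peak tail current of the secondary pulse compared with the same well before compound.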

Row | Structure (SMILES) | hERG current change (%, negative = inhibition) at 10uM [%]
1 | OCCC1CN(Cc2cccn2-c2ncccn2)CCN1C1CCCC1 (centres unmarked) | -6.11
2 | COc1ccc(NC(=O)c2ccc(NCCCN3CCOCC3)c([N+](=O)[O-])c2)cc1 | -3.71
3 | CCOC(=O)C1(Cc2ccccc2C)CCCN(S(C)(=O)=O)C1 (centres unmarked) | 16.5
4 | O=c1[nH]c(=O)n(CCc2ccc(F)cc2)c(O)c1C=NCCCN1CCOCC1 | -17.7
5 | O=C(O)CCc1nnc2n(Cc3ccc(F)cc3)c(=O)c3ccccc3n12 | 6.3
6 | COc1ccc(Nc2cc(C(=O)NCCCN3CCN(C)CC3)c3ccccc3n2)cc1OC | 1.49
7 | CCNC(=S)N1CCN(CCN2C(=O)c3cccc4cccc(c34)C2=O)CC1 | 0.247
8 | CC(=O)c1ccc(OCC(O)CN2CCN(Cc3ccc4c(c3)OCO4)CC2)cc1.Cl (centres unmarked) | -49.8
9 | COC(=O)c1cc2ccsc2n1Cc1nc(-c2ccc(Cl)cc2)oc1C | 7.33
10 | CCOC(=O)CSc1nc2sc3c(c2c(=O)[nH]1)CC(C)(C)OC3 | 0.154
11 | Cc1nc2cc(-c3ccccc3)nn2c(C)c1CCC(=O)NC(C)c1ccc2c(c1)OCCO2 (centres unmarked) | -50.8
12 | Cc1ccc(C(=O)N2CCN(c3cc4c(cc3[N+](=O)[O-])n(C)c(=O)n4C)CC2)cc1 | -66.6
13 | O=C(O)c1ccc(S(=O)(=O)c2ccccc2)cc1 | 11.5
14 | Cc1ccc([C@@H]2[C@@H]3C(=O)N(C)C(=O)[C@@H]3[C@]3(Cc4ccccc4)C(=O)N(CCO)CC(=O)N23)o1 | 0.221
15 | COc1cc(C(C)=O)ccc1OCC(O)CN1CCN(c2ccc(F)cc2)CC1 (centres unmarked) | -39
16 | O=C1CCN(CCc2ccccc2)CCN1[C@H](CSc1ccccc1)c1ccccc1 | -78.7
17 | CC(C)Oc1ccc(CN2CCC(n3nccc3NC(=O)CCc3ccccc3)CC2)cc1 | -82.3
18 | O=C(Nc1ccc2c(c1)OCCO2)C1CCCN(S(=O)(=O)c2cccc3nsnc23)C1 (centres unmarked) | 4.93
19 | O=C(CSc1n[nH]c(-c2ccco2)n1)Nc1ccccc1 | -20.4
20 | Cl.Oc1ccccc1Nc1nc(NCc2ccco2)c2ccccc2n1 | -29.3
21 | Cc1ccc(-c2nc3ccc(NS(=O)(=O)c4ccccc4)cc3[nH]2)o1 | -47.3
22 | COc1cccc(CCNC(=O)CC2C(=O)NCCN2Cc2ccc(C)o2)c1 (centres unmarked) | 15.7
23 | Cc1ccc(NC(=O)CCc2nnc3ccc(NCc4ccco4)nn23)cc1F | -70.9
